This note sets out measurements from the supplement of paper PMC6555819.

This assay relates to PPARg:RXRa IVT, anti-PPARg (NR concentration 270 nM, RXRa partner concentration 90 nM). Description: PBM binding z-score (relative to random genomic background probes); higher = stronger binding; sequences stand for … in GC…GCGATTGACAGCGTAGAATGAAGG
An outline of the steps: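 Probes were double-stranded and carried 34-nt variable regions with direct-repeat seeds, single-nucleotide variants, half-site ablations and random human genomic background sequences, printed on custom Agilent 4×180K protein-binding microarrays. Arrays were incubated 1 h with ligand-free nuclear receptor dimers in PBS pH 7.4, 2% milk, 0.02% Triton X-100, 1 mM DTT, 0.2 mg/mL BSA and 0.4 mg/ml salmon testes DNA. Antibodies against each partner (one per run) detected binding, and scanned fluorescence was regression-normalized. Binding z-scores use the random background probes as reference.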
Sequence ATATGTAGGTTAGCTGTGGTCATTCAGACTAGGC gave a PBM binding z-score of 6.07.

Regarding TCTCGGAGGACACGAAAGGTCAGCGCTCGACATC, the PBM binding z-score came to 1.8.

TCCTGTAGATCAAAGGTTAAGAAAGCCGAAGCCT came in with a PBM binding z-score of 3.04.

Consider TCTAGTTGGTCGAAGGTCACACACTCGAAATGCG, for which the PBM binding z-score stood at 3.68.

Regarding TCATATAGGTAAAGGTGAAAGTCGAACGATATGA, the PBM binding z-score came out at 4.23.

TAGCCTAGGTCATTCATGGGCCAGTATAGAAAGC returned a PBM binding z-score of 2.53.

AGAATGAGCTTATACGTAGATCAGGGAAGAAAGT: the PBM binding z-score is -0.676.

With GCGACTGGGGCAAAGCAGGTTACCATAAGGTTGG, the PBM binding z-score was 3.61.

The sequence ACTAGTTTGTCAGCTGAGGTCACACACAATTCGG came in with a PBM binding z-score of 2.31.

Take ATACCAAGGTGTTCGTGAGGTCGTTGATACTAAC: the PBM binding z-score stood at 0.497.

Sequence CCAGACAGGTGAAAGGTAAGTCAGTCTGGTACGC gave a PBM binding z-score of 2.43.

As to AGAATGAGGTTATACGTATATCAGGGAAGAAAGT, the PBM binding z-score was 2.25.

Regarding GCTATTAGTTGAAAGGGCTACCGAATGATTCTCG, the PBM binding z-score is -0.182.

In turn, CCTACTGGGCCAAAGGTCATTGTTTCCAATGCTC had a PBM binding z-score of 6.92.

For the sequence GCTAGCAGGCCATTTGGGTCTCTCAATGACGGGC, the PBM binding z-score turned out to be 0.258.

Consider TCGAGTAGGTTAGTTGGGGCATTCAGCCAACATA, for which the PBM binding z-score amounted to 1.73.

In the case of AATACAGGGCCACTAGGCCAGAGTAGGTACGAAT, the PBM binding z-score amounted to 2.42.

As for ATACGTAGGTTAGCTGGGGTCATTCAGACTAGGC, the PBM binding z-score came out at 1.51.

Consider GCTAGTTGGCCAGTAAAAGGTCACACACCGGTCG, for which the PBM binding z-score was determined as 1.78.

As to TGTCAAAGTTCAGAGGTAACGTAAGTATCCACAC, the PBM binding z-score was found to be 3.54.

Consider ATCTCTAGGTCAGACTCAGTTCAGTGAAGAACGC, for which the PBM binding z-score was 5.22.

In turn, TCACATAGGTAAAAGGTGAAAGTCGGTGTGGTAA gave a PBM binding z-score of 3.19.

TCTTGTAGATGAATAGAGGTTAAGAAAGTGCGCT gave a PBM binding z-score of 1.18.

Sequence AGAATTAGGTTACCAAAGATCAGGGAAACGCTTG yielded a PBM binding z-score of 6.16.

Take ATCTCTAAGTAAAGTTCAGTGAAAGATCGATAGA: the PBM binding z-score was determined as 0.648.

Sequence AATAGAGGGTCACTAGGCCAGAGTAGGTACGAAT had a PBM binding z-score of 5.33.

Sequence AGAACGAGGGCACGCTGATTTGATAGCAGAGTAG showed a PBM binding z-score of 4.09.

Turning to GGAACGAGGGCAAGTTGATGGCAGAGTTTGATGG, the PBM binding z-score was determined as 2.56.

The sequence CCTAGTTGGTCAATGTCACACACGCTATAGGTAC yielded a PBM binding z-score of 1.6.

Turning to TCATTTAGGTAATACAGGTGAAAGTCGGCATCTA, the PBM binding z-score came to 3.29.

CCTTACGGGTTACTGACAGGTTATAGCATTTGGA: the PBM binding z-score was found to be 0.57.

The sequence ACTATTCGTTGACTTAGGGCAACCGATACGACGC gave a PBM binding z-score of 0.623.

In turn, ACCTCTAGGTAAGACTCAGTTCAGTGAAGAACGC came in with a PBM binding z-score of 0.243.

For CGTCCAAGGTCAATGCTAGGTCAGTGAAAGCATT, the PBM binding z-score came out at 3.83.

ACTATTAGTTGAGACGAGGGCAACCGCTAGGTTG: the PBM binding z-score was 0.177.

Take TCTTGTAGATCAAAAGAGGTTAAGAAAGTGCGCT: the PBM binding z-score came out at 0.83.

On to CGAACGAGGGCATGAGTTGAGAGCAAATGCCGAT, for which the PBM binding z-score was 2.16.

As for GCTATTAGTTGAAAGGGCAACCAAATGATTCTCG, the PBM binding z-score is 1.15.

Sequence CAAACTAGGTCAAAGGTCAAAGGCGAGCCAACCA showed a PBM binding z-score of 9.3.

The sequence GCTTGTAGATCAACGTTAAGAAAGACTAAGCTAA registered a PBM binding z-score of 0.269.
